Reference: PubChem BioAssay (NCATS)
“And” between values parts separate entries of the source, which are not always exact repeats. Equal entries are not always repeated. Inconclusive results are not listed. Entries that show only a call come without a potency. The source made the active and inactive calls. Unless noted, calls come from the whole dose curve.

Experiments:
[1] = molecular target: Cytochrome P450 3A4 (Homo sapiens) (UniProt P08684); test: qHTS Assay for Inhibitors and Substrates of Cytochrome P450 3A4 (AID 884; active = well fitted curve in the direction sought with a large enough effect; an effect the other way counts as inactive or inconclusive; note: nearly all actives have a fitted effect of over 50% in size)
Cytochrome P450 3A4 (Homo sapiens), sequence (P08684 whole entry, looked up): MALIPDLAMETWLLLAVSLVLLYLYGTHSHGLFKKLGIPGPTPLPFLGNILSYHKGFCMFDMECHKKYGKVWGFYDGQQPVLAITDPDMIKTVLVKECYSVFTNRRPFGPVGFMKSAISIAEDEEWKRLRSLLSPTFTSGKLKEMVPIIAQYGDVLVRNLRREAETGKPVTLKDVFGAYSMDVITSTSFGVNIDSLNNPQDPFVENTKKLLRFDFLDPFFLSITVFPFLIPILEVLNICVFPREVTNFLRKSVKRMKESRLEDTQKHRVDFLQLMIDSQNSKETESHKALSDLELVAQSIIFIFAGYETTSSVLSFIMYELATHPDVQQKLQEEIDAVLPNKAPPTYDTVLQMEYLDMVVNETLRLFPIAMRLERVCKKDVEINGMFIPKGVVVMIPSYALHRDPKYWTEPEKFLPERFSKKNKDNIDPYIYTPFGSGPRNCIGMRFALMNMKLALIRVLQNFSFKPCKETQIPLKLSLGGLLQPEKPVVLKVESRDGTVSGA
Method in brief: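 20 nM human CYP3A4 with 25 uM Luciferin-PPXE (at KM) in 200 mM KPO4, preincubated 10 min with compound; NADPH regeneration started a 60 min RT reaction. Luciferin detected by luminescence, normalized to 57 uM ketoconazole as full inhibition.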

[2] = qHTS Assay for Lipid Storage Modulators (AID 1519); conditions: Drosophila S3 cells, BODIPY lipid droplet/cell ratio, laser cytometry, cells loaded with oleic acid; for activity change, negative = inhibition: at 57.5 µM (top of the series)
Method in brief: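 Cells seeded at 5,000 per well were treated with compounds over a concentration series and loaded with oleic acid (400 uM, as added). Lipid droplet fluorescence (488 nm excitation, 500-530 nm channel) was read by laser-scanning cytometry and normalized to 20 uM Triacsin C.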

[3] = molecular target: DNA dC->dU-editing enzyme APOBEC-3G (Homo sapiens) (UniProt Q9HC16); test: qHTS for inhibitors of Vif-A3G interactions: Validation (AID 588379; active = well fitted curve in the direction sought with a large enough effect; an effect the other way counts as inactive or inconclusive)
DNA dC->dU-editing enzyme APOBEC-3G (Homo sapiens), sequence (Q9HC16 whole entry, looked up): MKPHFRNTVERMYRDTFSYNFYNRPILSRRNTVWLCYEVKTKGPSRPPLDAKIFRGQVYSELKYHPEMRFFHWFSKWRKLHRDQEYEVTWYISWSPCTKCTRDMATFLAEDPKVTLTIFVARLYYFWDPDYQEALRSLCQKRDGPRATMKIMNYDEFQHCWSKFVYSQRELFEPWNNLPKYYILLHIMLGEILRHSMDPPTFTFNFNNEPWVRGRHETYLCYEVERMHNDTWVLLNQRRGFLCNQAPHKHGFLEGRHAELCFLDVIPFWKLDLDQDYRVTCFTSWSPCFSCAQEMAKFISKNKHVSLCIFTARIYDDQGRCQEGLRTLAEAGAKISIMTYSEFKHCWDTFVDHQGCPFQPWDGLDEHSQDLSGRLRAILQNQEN
Method in brief: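 HeLa cells stably expressing Vif and A3G-eYFP, 700 cells/well, incubated overnight at 37 deg C, then exposed to compound overnight at 37 deg C. Inhibition of Vif-mediated degradation read as increased yellow fluorescence (Ex 488/Em 500-530) by laser-scanning cytometry.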

[4] = Confirmation and Secondary Assay for Modulators of Hemoglobin Beta Chain Splicing at IVS2 654 locus (AID 910; active = well fitted curve in the direction sought with a large enough effect; an effect the other way counts as inactive or inconclusive)
Method in brief: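 HeLa cells stably carrying EGFP interrupted by mutant beta-globin IVS2-654 intron (CMV-driven) were treated with compound for 2 days at 37C; corrected splicing was scored as total peak GFP intensity per well (488 nm excitation, 500-520 nm emission).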

[5] = Confirmation and Secondary Assay for Modulators of Hemoglobin Beta Chain Splicing at IVS2 705 locus (AID 930; active = well fitted curve in the direction sought with a large enough effect; an effect the other way counts as inactive or inconclusive;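 note: HeLa cells stably expressing the EGFP-705 splicing reporter; GFP fluorescence per well restored by corrected splicing of the IVS2-705 intron in EGFP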)
Method in brief: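 Read-out: total peak GFP fluorescence per well (488 nm excitation, 500-520 nm emission) by laser-scanning cytometry. Cells: HeLa EGFP-705 splicing reporter, 2 days compound exposure in Optimem/2% FCS.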

[6] = molecular target: Estrogen receptor (Homo sapiens) (UniProt P03372); test: qHTS assay for small molecule antagonists of estrogen receptor alpha signaling (AID 588513; active = well fitted curve in the direction sought with a large enough effect in the signal ratio, with a control signal flat, not every such curve was filed as active; the % refers to the signal ratio)
Estrogen receptor (Homo sapiens), sequence (P03372 whole entry, looked up): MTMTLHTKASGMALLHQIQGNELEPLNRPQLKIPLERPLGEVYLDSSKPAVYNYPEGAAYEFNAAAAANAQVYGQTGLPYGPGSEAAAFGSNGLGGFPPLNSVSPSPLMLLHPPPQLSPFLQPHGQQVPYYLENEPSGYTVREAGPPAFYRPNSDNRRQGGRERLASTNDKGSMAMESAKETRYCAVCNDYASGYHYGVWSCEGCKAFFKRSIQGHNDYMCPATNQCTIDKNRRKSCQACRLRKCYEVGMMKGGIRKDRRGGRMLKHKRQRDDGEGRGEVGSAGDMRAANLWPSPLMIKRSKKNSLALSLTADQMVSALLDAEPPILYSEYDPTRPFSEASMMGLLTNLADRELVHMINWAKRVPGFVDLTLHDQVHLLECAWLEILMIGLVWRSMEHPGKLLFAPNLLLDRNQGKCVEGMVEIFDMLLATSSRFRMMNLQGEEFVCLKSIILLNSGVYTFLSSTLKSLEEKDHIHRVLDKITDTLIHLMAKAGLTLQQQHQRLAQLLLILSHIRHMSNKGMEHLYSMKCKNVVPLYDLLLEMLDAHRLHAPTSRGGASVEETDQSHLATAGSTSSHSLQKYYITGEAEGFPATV
Method in brief: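 Antagonist-mode qHTS in ER-alpha-UAS-bla HEK 293 cells: compound titration, 0.5nM estradiol for 18 h, CCF4 fluorescence, Hill-derived IC50.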

[7] = molecular target: Estrogen receptor (Homo sapiens) (UniProt P03372); test: qHTS assay for small molecule agonists of estrogen receptor alpha signaling (AID 588514); note: nearly all actives have a fitted effect of over 70% in size
Method in brief: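 ER-alpha-UAS-bla GripTite HEK 293 cells in medium with 2% charcoal/dextran-treated FBS were treated with compound titrations at 37 C for 18 hrs; beta-lactamase reporter read by CCF4 fluorescence after 2 hrs at RT.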

[8] = qHTS assay for small molecule antagonists of peroxisome proliferator-activated receptor delta signaling (AID 588535; active = well fitted inhibition curve with a large enough effect in the signal ratio, with a control signal flat, not every such curve was filed as active; the % refers to the signal ratio;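 for max response: cells co-treated with a PPAR-delta agonist as stimulator during compound exposure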); conditions: HEK293T PPARd-UAS-bla, beta-lactamase FRET ratio, 18 h; 460 nm channel
Method in brief: (§1)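 GeneBLAzer PPAR-delta-UAS-bla HEK293T cells in medium with 2% charcoal/dextran FBS were preincubated 5 hrs at 37 C, then given compounds, incubated 18 hrs at 37 C, and read by CCF4 beta-lactamase fluorescence; IC50 from Hill fits.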

[9] = molecular target: Peroxisome proliferator-activated receptor delta (Homo sapiens) (UniProt Q03181); test: as above
Peroxisome proliferator-activated receptor delta (Homo sapiens), sequence (Q03181 whole entry, looked up): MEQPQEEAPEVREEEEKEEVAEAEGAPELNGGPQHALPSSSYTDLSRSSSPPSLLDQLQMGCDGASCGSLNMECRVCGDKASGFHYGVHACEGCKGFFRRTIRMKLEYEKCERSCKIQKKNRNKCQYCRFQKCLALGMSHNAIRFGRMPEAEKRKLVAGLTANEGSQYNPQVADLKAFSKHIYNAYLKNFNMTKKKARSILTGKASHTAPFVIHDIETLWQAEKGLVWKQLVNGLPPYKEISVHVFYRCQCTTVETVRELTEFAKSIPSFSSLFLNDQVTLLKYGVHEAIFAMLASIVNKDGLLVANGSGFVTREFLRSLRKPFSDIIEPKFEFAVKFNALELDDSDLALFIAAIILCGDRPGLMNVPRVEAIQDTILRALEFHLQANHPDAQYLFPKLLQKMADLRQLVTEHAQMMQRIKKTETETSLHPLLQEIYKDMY
Method in brief: as §1

[10] = molecular target: Peroxisome proliferator-activated receptor gamma (Homo sapiens) (UniProt P37231); test: qHTS assay for small molecule agonists of peroxisome proliferator-activated receptor gamma signaling (AID 588536; active = well fitted curve in the direction sought with a large enough effect in the signal ratio, with a control signal flat, not every such curve was filed as active; the % refers to the signal ratio)
Peroxisome proliferator-activated receptor gamma (Homo sapiens), sequence (P37231 whole entry, looked up): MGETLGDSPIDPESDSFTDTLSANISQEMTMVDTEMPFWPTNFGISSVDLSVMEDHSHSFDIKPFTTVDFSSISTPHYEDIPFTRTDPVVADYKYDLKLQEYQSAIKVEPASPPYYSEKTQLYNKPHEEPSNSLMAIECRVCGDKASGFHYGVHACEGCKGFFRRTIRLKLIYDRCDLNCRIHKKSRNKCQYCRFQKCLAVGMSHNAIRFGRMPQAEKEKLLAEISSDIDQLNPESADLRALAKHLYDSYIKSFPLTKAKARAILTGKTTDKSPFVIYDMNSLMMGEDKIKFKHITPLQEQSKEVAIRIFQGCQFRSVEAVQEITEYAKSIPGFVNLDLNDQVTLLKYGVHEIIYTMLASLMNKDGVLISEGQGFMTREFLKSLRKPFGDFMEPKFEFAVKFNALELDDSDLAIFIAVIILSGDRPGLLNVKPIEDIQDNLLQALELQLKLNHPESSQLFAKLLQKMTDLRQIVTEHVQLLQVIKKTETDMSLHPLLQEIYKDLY
Method in brief: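 Test agents, titrated, stimulated HEK293 UAS-bla cells overnight (16 h, 37 C). Substrate CCF4 was then added for two hours at room temperature before fluorescence reading.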

[11] = molecular target: Peroxisome proliferator-activated receptor gamma (Homo sapiens) (UniProt P37231); test: qHTS assay for small molecule antagonists of peroxisome proliferator-activated receptor gamma signaling (AID 588537; active = well fitted inhibition curve with a large enough effect in the signal ratio, with a control signal flat, not every such curve was filed as active; the % refers to the signal ratio;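 note: reporter cells co-stimulated with 50 nM rosiglitazone agonist during compound treatment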)
Method in brief: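 PPAR-gamma-UAS-bla HEK293 cells (3000/well, 1% charcoal/dextran-stripped FBS) were preincubated 6-6.5 h at 37 C, given titrated compounds, then stimulated with 50 nM rosiglitazone for 16 h. Beta-lactamase activity was read with CCF4 dye; IC50 came from Hill fits.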

[12] = molecular target: Vitamin D3 receptor (Homo sapiens) (UniProt P11473); test: qHTS assay for small molecule antagonists of vitamin D receptor signaling (AID 588541);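 note: receptor activated by calcitriol during compound treatment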
Vitamin D3 receptor (Homo sapiens), sequence (P11473 whole entry, looked up): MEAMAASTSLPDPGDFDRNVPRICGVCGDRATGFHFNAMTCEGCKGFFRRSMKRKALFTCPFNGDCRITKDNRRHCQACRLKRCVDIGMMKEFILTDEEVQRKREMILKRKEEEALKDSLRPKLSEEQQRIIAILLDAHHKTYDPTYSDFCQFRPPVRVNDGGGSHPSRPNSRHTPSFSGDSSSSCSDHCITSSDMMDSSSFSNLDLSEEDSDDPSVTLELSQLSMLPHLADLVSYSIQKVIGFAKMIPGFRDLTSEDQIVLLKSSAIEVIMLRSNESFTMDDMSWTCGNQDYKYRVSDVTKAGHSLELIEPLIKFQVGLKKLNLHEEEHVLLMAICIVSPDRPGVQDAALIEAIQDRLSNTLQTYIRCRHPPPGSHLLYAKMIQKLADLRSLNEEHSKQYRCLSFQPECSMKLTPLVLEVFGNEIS
Method in brief: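 VDR-UAS-bla HEK293T cells (2000/well, 2% charcoal-stripped FBS) were treated with titrated compounds plus 1-alpha,25-dihydroxyvitamin D3 (50 nM or 3 nM final) for 16 h at 37 C. CCF4 beta-lactamase fluorescence was read; Hill fits gave IC50.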

[13] = molecular target: Vitamin D3 receptor (Homo sapiens) (UniProt P11473); test: qHTS assay for small molecule agonists of vitamin D receptor signaling (AID 588543)
Method in brief: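 Measured: β-lactamase reporter activity (CCF4, 405 nm excitation, 460/530 nm emission) in HEK293T VDR-UAS-bla cells after 16 h compound exposure at 37 °C. Normalization against 50 nM 1α,25-dihydroxyvitamin D3 and DMSO; Hill-fit EC50.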

[14] = qHTS assay for small molecule agonists of retinoid X receptor alpha signaling (AID 588544); conditions: HEK293T RXRa-UAS-bla, beta-lactamase reporter, 18 h; 530 nm emission
[15] = molecular target: Retinoic acid receptor RXR-alpha (Homo sapiens) (UniProt P19793); test: as above
Retinoic acid receptor RXR-alpha (Homo sapiens), sequence (P19793 whole entry, looked up): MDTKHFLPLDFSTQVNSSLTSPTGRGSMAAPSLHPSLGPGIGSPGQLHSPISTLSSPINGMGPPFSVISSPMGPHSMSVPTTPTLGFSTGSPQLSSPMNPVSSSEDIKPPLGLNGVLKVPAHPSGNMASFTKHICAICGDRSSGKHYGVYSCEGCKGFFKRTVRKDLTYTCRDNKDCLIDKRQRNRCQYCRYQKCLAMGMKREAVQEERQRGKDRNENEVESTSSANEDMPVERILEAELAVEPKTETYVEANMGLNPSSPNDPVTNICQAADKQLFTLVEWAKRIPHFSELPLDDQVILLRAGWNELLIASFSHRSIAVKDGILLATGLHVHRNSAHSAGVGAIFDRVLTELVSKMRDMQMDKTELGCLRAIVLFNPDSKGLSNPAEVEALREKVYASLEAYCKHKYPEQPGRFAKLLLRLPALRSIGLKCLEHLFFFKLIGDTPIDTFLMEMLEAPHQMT

[16] = molecular target: Thyroid hormone receptor beta (Homo sapiens) (UniProt P10828); test: qHTS assay for small molecule agonists of thyroid hormone receptor beta signaling (AID 588545)
Thyroid hormone receptor beta (Homo sapiens), sequence (P10828 whole entry, looked up): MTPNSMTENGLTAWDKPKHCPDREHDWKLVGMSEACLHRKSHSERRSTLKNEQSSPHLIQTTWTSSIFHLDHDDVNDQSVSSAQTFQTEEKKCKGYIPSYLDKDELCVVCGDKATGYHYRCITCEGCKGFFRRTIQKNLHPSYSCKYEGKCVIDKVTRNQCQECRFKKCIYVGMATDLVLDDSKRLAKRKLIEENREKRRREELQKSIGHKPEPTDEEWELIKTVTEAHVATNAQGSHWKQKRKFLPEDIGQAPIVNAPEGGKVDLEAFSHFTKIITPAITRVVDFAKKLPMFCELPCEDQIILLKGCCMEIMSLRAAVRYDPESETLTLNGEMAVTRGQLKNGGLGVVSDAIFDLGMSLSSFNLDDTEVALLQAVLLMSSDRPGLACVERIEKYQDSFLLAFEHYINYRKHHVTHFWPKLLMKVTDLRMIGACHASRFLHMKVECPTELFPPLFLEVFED
Method in brief: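 Efficacy and EC50 values derive from Hill fits of qHTS titration data, normalized to 10 nM T3 and DMSO-only wells. HEK 293 reporter cells were stimulated for 18 hrs at 37 C, with beta-lactamase activity measured by CCF4 fluorescence.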

[17] = qHTS assay for small molecule antagonists of retinoid X receptor alpha signaling (AID 588546; active = well fitted inhibition curve with a large enough effect in the signal ratio, with a control signal flat, not every such curve was filed as active; the % refers to the signal ratio;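 note: cells stimulated with 9-cis-retinoic acid as agonist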); conditions: HEK293T RXRa-UAS-bla, beta-lactamase ratio, antagonist mode; measured here: W530 green channel, cytotoxicity proxy
Method in brief: (§2)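 Beta-lactamase reporter inhibition, read as CCF4 fluorescence ratio (ex 405, em 460/530 nm) after 2 h at RT. HEK293T UAS-bla cells, 2500/well, were stimulated with 9-cis-RA at 500 or 100 nM final alongside test compound for 18 h at 37 C.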

[18] = molecular target: Retinoic acid receptor RXR-alpha (Homo sapiens) (UniProt P19793); test: as above; conditions: HEK293T RXRa-UAS-bla, beta-lactamase ratio, antagonist mode
Method in brief: as §2

[19] = molecular target: Thyroid hormone receptor beta (Homo sapiens) (UniProt P10828); test: qHTS assay for small molecule antagonists of thyroid hormone receptor beta signaling (AID 588547; active = well fitted inhibition curve with a large enough effect in the signal ratio, with a control signal flat, not every such curve was filed as active; the % refers to the signal ratio;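 note: cells stimulated with 0.4 nM T3 agonist during compound exposure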); conditions: TR-UAS-bla HEK293, beta-lactamase ratio, antagonist mode, 18 h
Method in brief: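 TR-UAS-bla GripTite HEK293 cells in 2% charcoal/dextran FBS medium were preincubated 4 h at 37 C, given compound (0.59 nM to 92 uM) plus 0.4 nM T3 (final) for 18 h, then CCF4 for 2 h at RT; Hill fit gave IC50.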

[20] = qHTS assay for small molecule agonists of the antioxidant response element (ARE) signaling pathway (AID 651741; active = well fitted activation curve with a large enough effect in the signal ratio; the % refers to the signal ratio)
Method in brief: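 ARE-bla HepG2 cells (beta-lactamase reporter under ARE control) were plated at 2,000 cells/well, preincubated 5 h at 37 C/5% CO2, then treated with DMSO-dissolved compounds for 16 h at 37 C; LiveBLAzer B/G FRET substrate added, fluorescence read after 2 h at room temperature.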

[21] = qHTS assay for small molecule agonists of the antioxidant response element (ARE) signaling pathway measured by Nrf2-dependant transcriptional activity (AID 720636; active = well fitted curve in the direction sought with a large enough effect in the repeat runs; an effect the other way counts as inactive or inconclusive;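 note: HepG2 cells with an ARE-driven luciferase reporter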)
Method in brief: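 HepG2 ARE-luc reporter line, 1% dialyzed FBS; 6 hr attachment at 37 C, compound pinned in, 16 hr at 37 C/5% CO2; ONE-Glo, 30 min RT, luminescence read.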

[22] = qHTS assay for small molecule agonists of the antioxidant response element (ARE) signaling pathway measured by Nrf2-dependant transcriptional activity - cell viability counter screen (AID 720653; active = well fitted curve in the direction sought with a large enough effect in the repeat runs; an effect the other way counts as inactive or inconclusive); conditions: ARE-bla HepG2 viability, CellTiter-Glo ATP luminescence, 16 h; stronger effect = lower value
Method in brief: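 ARE-bla HepG2 cells (2,000/well) rested 5 hrs at 37C/5% CO2, then exposed to compounds in DMSO for 16 hrs. Viability was read in the same wells as intracellular ATP by luminescence, 30 min at room temperature after reagent addition.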

[23] = qHTS assay for cell viability of HEK293 cells (AID 743288; active = well fitted curve in the direction sought with a large enough effect; an effect the other way counts as inactive or inconclusive; note: nearly all actives have a fitted effect of over 50% in size); conditions: ATP luminescence (CellTiter-Glo), 18 h; max response: stronger effect = lower value
Method in brief: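 Luminescent ATP quantitation served as the viability read-out. Cells (parental HEK293, 2,000/well) received compounds after at least 5 h at 37 C and were exposed for 18 h before a 30 min room-temperature reagent step.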

[24] = qHTS assay for cell viability of the p53RE-bla HCT-116 cell line (AID 743292; active = well fitted curve in the direction sought with a large enough effect; an effect the other way counts as inactive or inconclusive; note: nearly all actives have a fitted effect of over 55% in size)
Method in brief: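 Luminescent ATP quantitation (CellTiter-Glo) served as the viability read-out; reagent was added after 16 h compound exposure at 37 C and read after 30 min at room temperature. Cells: p53RE-bla HCT-116, 4,000 per well.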

[25] = molecular target: Nuclear receptor subfamily 1 group I member 2 (Rattus norvegicus) (UniProt Q9R1A7); test: qHTS assay for small molecule activators of the rat pregnane X receptor (rPXR) signaling pathway (AID 651751; call rule not given here); conditions: rPXR reporter cells, luciferase (One-Glo), 24 h
Nuclear receptor subfamily 1 group I member 2 (Rattus norvegicus), sequence (Q9R1A7 whole entry, looked up): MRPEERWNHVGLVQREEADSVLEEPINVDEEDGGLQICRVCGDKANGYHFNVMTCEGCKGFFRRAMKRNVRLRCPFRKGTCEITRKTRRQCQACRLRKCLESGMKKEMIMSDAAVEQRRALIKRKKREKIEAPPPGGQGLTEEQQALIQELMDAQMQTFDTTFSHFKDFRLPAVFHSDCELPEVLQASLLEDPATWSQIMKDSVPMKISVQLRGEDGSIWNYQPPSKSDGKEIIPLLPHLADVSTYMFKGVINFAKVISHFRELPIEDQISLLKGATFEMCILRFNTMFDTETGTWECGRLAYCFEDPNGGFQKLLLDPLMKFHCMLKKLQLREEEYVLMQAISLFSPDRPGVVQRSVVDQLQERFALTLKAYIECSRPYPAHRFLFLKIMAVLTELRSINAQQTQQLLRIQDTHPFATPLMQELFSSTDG

[26] = qHTS assay for small molecule activators of the human pregnane X receptor (PXR) signaling pathway (AID 720659; call rule not given here)
[27] = measured here: cell count channel max response
[28] = measured here: lipid channel max response

O=c1cccc2n1CC1CC2CN(CCO)C1 (configuration not stated)
Potency [1]: inactive
activity change, negative = inhibition [2]: 3.63% (inactive)
max response [2, 27]: 9.42%
max response [2, 28]: 15.7%
outcome [3]: inactive

CNC(=O)CSP(=S)(OC)OC
Potency [1]: inactive
Potency [4]: inactive
Potency [5]: inactive
activity change, negative = inhibition [2]: 4.16% (inactive)
max response [2, 27]: 5.57%
max response [2, 28]: 8.94%
Potency [6]: inactive
Potency [7]: inactive
max response [8]: 27.9%
Potency [9]: inactive
outcome [10]: inactive
Potency [11]: inactive
outcome [12]: inactive
outcome [13]: inactive
max response [14]: 1.61%
Potency [15]: inactive
outcome [16]: inactive
max response [17]: 1.7%
max response [18]: -6.5% (inactive)
activity change % (negative = inhibition) [19]: -15.4% (inactive) and 6.49% (inactive)
Potency [20]: inactive
outcome [21]: inactive
max response [22]: -1.41% (inactive) and -0.459% (inactive)
max response [23]: -6.64% (inactive) and -7.96% (inactive)
Potency [24]: inactive
max response [25]: -3.03% (inactive) and -0.565% (inactive)
outcome [26]: inactive
